Source: PubChem
HP1b chromo inh: HTS for Inhibitors of HP1-beta Chromodomain Interactions with Methylated Histone Tails; Chromobox protein homolog 1 (Homo sapiens), P83916; AlphaScreen HP1-beta / biotin-H3K9me3 peptide binding; Potency, µM (titrated, usually from 114 µM), without a hit: at the top dose activity change, negative = inhibition, hits mostly inhibitors; 390,000 tested, 0.56% active; further: nearly all actives have a fitted effect of over 70% in size
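AlphaScreen: HP1-beta (50 nM) preformed 30 min with biotin-H3(1-18)K9me3 peptide (50 nM) in PBS pH 7.4, 0.01% Tween-20. Compound added for 30 min at RT, then streptavidin donor/nickel chelate acceptor beads (10 ug/mL) for 30 min.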
Sfp inh: qHTS Assay for Inhibitors of Bacillus subtilis Sfp phosphopantetheinyl transferase (PPTase). 4'-phosphopantetheinyl transferase ffp (Bacillus subtilis), Q9F4F7. Biochemical Sfp PPTase activity, qHTS. Potency, µM, for the others: largest response in the series, negative = inhibition, hits mostly inhibitors. 310,000 tested, 3.5% active. AID 1490, 2009;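 further: the enzyme is Sfp with the accession as filed and its product quenches rhodamine fluorescence; 0% = enzyme reaction without inhibitor and -100% = no enzyme wells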
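Reaction rates are the 30-min fluorescence difference (ex 525, em 598 nm) in wells containing 15 nM Sfp, 5 uM rhodamine-CoA and 12.5 uM BHQ-2-YbbR at pH 7.6 with 10 mM MgCl2.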
G9a block: qHTS Assay for Inhibitors of Histone Lysine Methyltransferase G9a | Histone-lysine N-methyltransferase EHMT2 (Homo sapiens), Q96KQ7 | G9a H3K9 monomethylation, AlphaScreen, 2 h | Potency, µM (series often up to 102 µM), for the others: top-dose activity, negative = inhibition, usual class: inhibitors | 350,000 tested, 8.8% active | AID 504332, 2011; further: on the % scale 0 is the no-effect control and ±100 the full control effect; nearly all actives have a fitted effect of over 75% in size
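Chemiluminescent proximity detection of H3K9 monomethylation, read after 10 min bead incubation in the dark. Reaction: 20 nM G9a, 500 nM biotin-H3K9 peptide, 20 uM SAM cofactor, 2 h, room temperature, following 15 min enzyme-compound preincubation.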
JMJD2A Tudor inh: qHTS Assay for Inhibitors of JMJD2A-Tudor Domain | Potency, µM (highest dose often 114 µM), for inactives: at the highest dose activity change, negative = inhibition, actives largely listed as inhibitors | AID 504339, 2011 | AlphaScreen JMJD2A-Tudor / H3K4me3 peptide binding | 390,000 tested, 4.4% active | Lysine-specific demethylase 4A (Homo sapiens), O75164; further: on the % scale 0 is the no-effect control and ±100 the full control effect; nearly all actives have a fitted effect of over 50% in size
Target sequence (O75164 whole entry, looked up, the tested form may be a part): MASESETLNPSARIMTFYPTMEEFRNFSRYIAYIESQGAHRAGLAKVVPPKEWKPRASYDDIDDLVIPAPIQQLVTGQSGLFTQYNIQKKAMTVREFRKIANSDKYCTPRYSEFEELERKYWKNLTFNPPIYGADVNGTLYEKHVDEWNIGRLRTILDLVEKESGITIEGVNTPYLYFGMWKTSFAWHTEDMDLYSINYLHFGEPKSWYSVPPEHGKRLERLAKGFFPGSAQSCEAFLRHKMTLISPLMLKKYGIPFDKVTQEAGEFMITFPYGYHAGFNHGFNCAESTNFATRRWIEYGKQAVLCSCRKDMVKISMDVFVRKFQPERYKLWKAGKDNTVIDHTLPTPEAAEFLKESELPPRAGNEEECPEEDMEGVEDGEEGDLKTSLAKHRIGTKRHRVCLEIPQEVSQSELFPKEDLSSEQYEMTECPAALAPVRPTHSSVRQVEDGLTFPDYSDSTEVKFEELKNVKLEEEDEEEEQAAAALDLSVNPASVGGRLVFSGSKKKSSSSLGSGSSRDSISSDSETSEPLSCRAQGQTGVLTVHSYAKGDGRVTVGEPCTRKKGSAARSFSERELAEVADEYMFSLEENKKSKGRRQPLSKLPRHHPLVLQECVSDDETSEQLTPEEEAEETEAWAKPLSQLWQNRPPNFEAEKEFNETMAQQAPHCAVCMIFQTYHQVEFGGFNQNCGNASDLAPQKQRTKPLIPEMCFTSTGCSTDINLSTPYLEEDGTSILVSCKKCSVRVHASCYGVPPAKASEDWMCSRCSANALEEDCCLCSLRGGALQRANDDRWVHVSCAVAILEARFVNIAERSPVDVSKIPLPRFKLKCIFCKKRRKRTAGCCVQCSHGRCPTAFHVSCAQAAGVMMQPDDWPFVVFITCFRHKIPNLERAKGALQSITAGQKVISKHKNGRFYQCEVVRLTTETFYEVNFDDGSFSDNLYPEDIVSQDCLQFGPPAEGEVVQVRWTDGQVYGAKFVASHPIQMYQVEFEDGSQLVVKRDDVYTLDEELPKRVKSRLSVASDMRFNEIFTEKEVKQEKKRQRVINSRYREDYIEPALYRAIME
ALOX12 inh: Primary qHTS assay for inhibitors of human arachidonate 12S-lipoxygenase (ALOX12): Round 2. Polyunsaturated fatty acid lipoxygenase ALOX12 (Homo sapiens), P18054. purified 12hLO, xylenol orange hydroperoxide absorbance. Potency, µM (doses to about 108 µM), for the others: at the top dose activity change, negative = inhibition, most hits filed as inhibitors. 580,000 tested, 1.1% active. AID 1671190, 2021; further: on the % scale 0 is the no-effect control and ±100 the full control effect
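Purified human 12hLO (150 nM final) in 25 mM Hepes, 0.01% Triton X-100, pH 7.0 was preincubated 15 min at room temperature with compound. Then 40 uM arachidonic acid was added, 30 min. Hydroperoxide was read by Fe-XO absorbance ratio 573/405 nm.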
BAZ2B block: qHTS Assay for Inhibitors of BAZ2B; Bromodomain adjacent to zinc finger domain protein 2B (Homo sapiens), Q9UIF8; AlphaScreen BAZ2B-H3K14Ac peptide displacement; Potency, µM (doses to about 114 µM), for the others: at the top dose activity change, negative = inhibition, actives largely listed as inhibitors; 360,000 tested, 4.4% active; AID 504333, 2011; further: on the % scale 0 is the no-effect control and ±100 the full control effect; nearly all actives have a fitted effect of over 60% in size
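Complex of BAZ2B and biotin-H3K14Ac (50 nM apiece) forms over 30 min at RT, then faces library compounds up to 110 uM for another 30 min; AlphaScreen beads added, 20 min dark incubation, luminescence read.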
* marks the source's active call; other numbers are inactive results; ? = inconclusive; / = no result given; ! = not active in a repeat; [ ] = remark or other dose. Hits are enriched below; roughly 8.7% of the tested compounds scored in any of these assays. The call rests on the fitted dose curve; in most records, active means well fitted curve in the direction sought with a large enough effect; inconclusive means small, poorly fitted or top-dose-only effect, or another doubt; inactive means no such curve, though single readings can be large; an effect the other way counts as inactive or inconclusive. Potency means the concentration at half of the fitted maximal effect.

SMILES	HP1b chromo inh	Sfp inh	G9a block	JMJD2A Tudor inh	ALOX12 inh	BAZ2B block
Cc1[nH]c2ccc(-c3nnc(SCC(=O)NCc4ccco4)n3Cc3ccccc3)cc2c1C	-37%	5%	40µM*	56µM*	136%	56µM*
OCCN1CCN(C(c2cccs2)c2ccc3cccnc3c2O)CC1 (configuration not stated)	/	16µM*	?	/	/	20µM*
O=C1c2c(nc(COc3ccccc3)n2Cc2ccccc2)NCCN1CC1CC1	/	/	/	/	26%[176 µM]	/
Cc1c(Cl)cccc1NC(=O)c1ncn[nH]1	28%	-12%	11µM*	25µM*	34%	20µM*
O=C(CNc1ccc(F)cc1Cl)Nc1cccc(S(=O)(=O)N2CCCCC2)c1	25%	/	-1%[12.7 µM]	-6%	409%	-9%
Cc1ccc2nc(NC(=O)COC(=O)CSc3nc(C)cc(C)n3)sc2c1	34%	?	45µM*	-13%	?	-37%
O=C(CCC(=O)NCc1ccccc1)NCc1ccccc1	18%	18%	?	4%	?	-27%
Cc1cccc(C(C)(C)C)c1OCCN1CCCC1	?	-45%	25µM*	4.5µM*	?	-9%
CC(=O)Nc1ccc(OCC(=O)N2CCN(c3ccc(Cl)cc3)CC2)nc1	/	/	/	/	1%	/
O=C(Cn1nc(-c2cccs2)ccc1=O)NC1CCCc2c1[nH]c1c(Cl)cccc21 (configuration not stated)	/	/	/	/	56%	/
COc1cccc(/C=N/NC(=O)c2cnccn2)c1OC	18%	3%	7%	20µM*	-20%	-4%
CN(C)c1ccc(C=Nc2ccc(N(C)C)cc2)cc1	50µM*	22µM*	?	56µM*	?	20µM*
CCOC(=O)c1cnc2ccc(C(=O)OC)cc2c1Nc1cc(C)ccc1OC	/	/	/	/	0%	/
Cc1nc(C(=O)NNC(=O)c2ccccc2)c(C(F)(F)F)o1	55%	45µM*	4.5µM*	?	0%	-33%
Cc1cccn2c(=O)c3cc(C(=O)NCCc4ccccc4)c(=N)n(Cc4ccco4)c3nc12	48%	32µM*	18%	-19%	-8%	-3%
NS(=O)(=O)c1cccc(NC(=O)CN2CCN(Cc3ccc4c(c3)OCO4)CC2)c1	15%	5%	-9%[59 µM]	-13%	15%	-2%
C=CCNC(=S)NN=C1CCCCCCC1	6%	6%	17%	-19%	14µM*	-34%
O=C(O)c1ccc(NC(=S)NC2CCCCC2)cc1	11%	?	11%[59 µM]	-19%	-17%	6%
Cc1oc(/N=C/c2ccc(O)cc2O)c(C#N)c1C	-4%	-19%	45µM*	-7%	?	-4%
O=C1NN(c2ccccc2)C(=O)/C1=C/c1cccs1	/	9%	-11%[59 µM]	/	-26%	?
COc1ccc(-c2ccc3c(c2)[C@@H]2C[C@H](N(C)C(=O)C(C)(C)C)[C@H]([C@H](C)O)C(=O)N2CC3)cc1	15%	/	/	?	11µM*	/
COc1ccccc1Cn1[nH]nnc1=S	?	40µM*	3.2µM*	16µM*	22µM*	-30%
c1coc(CNC23CC4CC(CC(C4)C2)C3)c1	/	/	/	/	-27%	/
O=C(Nc1ccc(NC(=O)c2ccccc2Br)cc1)c1ccccc1	55%	9%	/	-15%	25%	8%
N#Cc1ccc(Nc2nc(-c3ccc(O)cc3O)cs2)cc1C(F)(F)F	-17%	/	10%[0.501 µM]	?	/	?
SMILES	HP1b chromo inh	Sfp inh	G9a block	JMJD2A Tudor inh	ALOX12 inh	BAZ2B block
COc1ccccc1OCCCOc1ccc(C)cc1Br	223%	0%	265%	115%	-8%	159%
N#Cc1ccsc1NC(=O)CCc1ccccc1	14%	8%	25µM*	-14%	17%	?
CCOc1cc(/C=N/NC(=O)c2cc(C3CC3)[nH]n2)ccc1O	-1%	14%	45µM*	50µM*	-8%	-27%
COc1ccc(NC(=O)/C=C/c2ccccc2[N+](=O)[O-])c(OC)c1	?	-12%	-9%[59 µM]	-23%	14%	-36%
O=C(NCc1ccc2c(c1)CCCO2)c1ccc(C2CCNC2)cc1 (configuration not stated)	/	/	/	/	12%	/
CC(C)(CC(=O)O)CC(=O)N1Cc2[nH]cnc2C[C@H]1c1nc(-c2ccc3ccccc3c2)no1	/	/	/	/	42%	/
Oc1ccc(N=CCCc2ccccc2)cc1	/	/	/	/	-1%	/
COc1ccc(OCC(=O)Nc2ccccc2Cl)cc1	19%	19%	7%	-9%	-2%	50µM*
O=C1C(=O)c2ncccc2-c2cccnc21	/	0.63µM*	-118%[2.33 µM]	/	/	/
CCCn1c(SCC(=O)Nc2nnc(C)s2)nnc1-c1ccoc1C	-12%	-6%	-13%[12.7 µM]	50µM*	?	0%
CC1=C(C(=O)Nc2ccccc2)C(c2ccc(C)cc2)NC(=O)N1 (configuration not stated)	/	/	/	/	48%	/
Cc1cccc(OCC2(CNC3CCOCC3)C[C@@H](O)[C@@H](O)C2)n1 (some centres not stated)	/	/	/	/	25µM*	/
CCCCN(CC)CCCNC(=O)c1cc2cc3ccc(C)cc3nc2o1	-12%	0%	11%	-3%	0%	-8%
Cc1ccc(C(=O)N2CCC3(CC2)NC(=O)N(c2ccccc2Cl)N3)c(C)c1	/	/	/	/	2.2µM*	/
O=C(CN1CCN(C2CCCCC2)CC1)c1ccc2cc[nH]c2c1	21%	4%	28µM*	-35%	-6%[57.4 µM]	-26%
